# From PubChem BioAssay AID1946 (Johns Hopkins Ion Channel Center, 2009)
# In all, about 2,400 compounds went through this assay and about 180 (7.5%) were called active. Many of the other results were omitted from the sample, so actives are more common in it than they were. Unmarked numbers belong to inactive results.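 How the source made its calls: active means readout below zero, meaning a drop past 3 SD under the dofetilide-free negative control mean; inactive means the rest.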
# Target: Potassium voltage-gated channel subfamily KQT member 2 (Rattus norvegicus) (UniProt O88943)
# Sequence (O88943 whole entry, looked up): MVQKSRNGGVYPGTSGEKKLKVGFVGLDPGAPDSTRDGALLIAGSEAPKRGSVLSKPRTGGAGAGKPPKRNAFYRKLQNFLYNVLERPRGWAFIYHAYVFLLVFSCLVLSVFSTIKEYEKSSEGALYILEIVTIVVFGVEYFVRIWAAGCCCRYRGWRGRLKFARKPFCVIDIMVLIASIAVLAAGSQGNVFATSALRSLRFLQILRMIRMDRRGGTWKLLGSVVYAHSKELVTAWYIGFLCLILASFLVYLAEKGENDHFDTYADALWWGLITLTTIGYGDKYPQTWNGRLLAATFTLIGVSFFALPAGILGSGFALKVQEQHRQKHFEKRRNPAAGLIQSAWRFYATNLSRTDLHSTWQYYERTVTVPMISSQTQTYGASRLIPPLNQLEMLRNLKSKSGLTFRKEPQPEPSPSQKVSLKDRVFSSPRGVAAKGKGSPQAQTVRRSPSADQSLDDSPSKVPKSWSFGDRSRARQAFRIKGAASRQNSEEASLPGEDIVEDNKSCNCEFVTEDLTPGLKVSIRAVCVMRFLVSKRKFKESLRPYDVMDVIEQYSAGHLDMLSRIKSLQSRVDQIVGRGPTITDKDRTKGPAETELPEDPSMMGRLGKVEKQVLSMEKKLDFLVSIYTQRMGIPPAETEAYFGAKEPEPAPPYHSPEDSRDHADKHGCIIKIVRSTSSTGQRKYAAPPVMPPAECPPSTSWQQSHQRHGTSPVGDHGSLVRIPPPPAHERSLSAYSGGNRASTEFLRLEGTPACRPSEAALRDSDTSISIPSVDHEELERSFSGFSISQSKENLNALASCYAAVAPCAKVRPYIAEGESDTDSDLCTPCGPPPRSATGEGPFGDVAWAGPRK
# Assay: KCNQ2 blockade in CHO cells – cell-based, FluxOR thallium flux, counter-screen for hERG block protector project, confirmation (AID 1946)
# Conditions: FluxOR thallium flux fluorescence, at 10 µM, stronger effect = lower value, zero marks the 3-SD hit cutoff
row,SMILES,activity change vs negative control
1,Cc1cccc(NC(=O)CN2C(=O)S/C(=C\c3ccc(-c4cccc(C(=O)O)c4C)o3)C2=O)c1,-0.8% (active)
2,Cc1nn(C(=O)CNC(=O)c2ccccc2)c(C)c1C,46.6%
3,Cc1ccc(OCC(=O)NC(=S)Nc2ccc(Br)cn2)cc1,33.8%
4,Cc1cc(C)nc(NS(=O)(=O)c2ccc(NC(=O)Cc3ccccc3)cc2)n1,12.6%
5,COc1ccc(N(CC(=O)NCc2cccnc2)S(=O)(=O)c2ccccc2[N+](=O)[O-])c(OC)c1,4.1%
6,O=C(CN1C(=O)COc2ccccc21)NCCCN1CCOCC1,6.2%
7,O=C(O)CSCc1c(F)cccc1Cl,-3.5% (active)
8,CC(=O)Nc1ccccc1C(=O)C(=O)Nc1ccccc1,-2% (active)
9,Cc1sc2nc(CN3CCOCC3)[nH]c(=S)c2c1C,108%
10,COc1ccc(C(=O)NNC(=O)C(=O)NC2CCCCC2)cc1,20.2%
11,C/C(=N/NC(=O)c1cc2ccccc2cc1O)c1ccco1,87.3%
12,CCOc1ccc(-c2cccc(NC(=O)c3ccc(Br)o3)c2)nn1,-8.6% (active)
13,S=c1[nH]c2cc(Cl)ccc2s1,121%
14,COc1ccc(S(=O)(=O)N2CCCC(C(=O)Nc3ccc(OC)c(OC)c3)C2)cc1 (configuration not stated),5.6%
15,COc1ccc(-n2ncc3c2CC(C)(C)CC3NC(=O)c2cn[nH]c2)cc1 (configuration not stated),0.2%
16,Cc1cccc(N=Cc2cc(Br)cc(Cl)c2O)c1,61.7%
17,CN(C(=O)CSc1ncnc2sc(-c3ccccc3)cc12)C1CCS(=O)(=O)C1 (configuration not stated),94.7%
18,O=C(COc1ccccc1)NC(=S)N1CCc2ccccc21,25.7%
19,Cc1nn(C)c(C(=O)NC(=S)Nc2ccccc2Br)c1Cl,41.3%
20,O=C(COc1ccc(Cl)cc1)N1CCN(Cc2ccc3c(c2)OCO3)CC1,22.9%
21,O=c1c2[nH]c3ccccc3c2nc2n1CCCS2,30.9%
22,O=C(N=Nc1c(O)[nH]c2ccc([N+](=O)[O-])cc12)c1cc(-c2ccccc2Cl)nc2ccccc12,3.8%
23,S=c1nc(-c2ccccc2)[nH]n1-c1ccccc1,73.2%
24,Cc1ccc(/C=N/NC(=O)c2cc(-c3ccncc3)nc3ccccc23)o1,2.6%
25,Cn1ncc2c(O/N=C(\N)c3ccc(C(F)(F)F)cc3)ncnc21,7.4%
26,S=c1[nH]nc(-c2n[nH]c3c2CCC3)n1/N=C/C=C/c1ccccc1,-4.8% (active)

row,SMILES,activity change vs negative control
1,COc1cccc(-n2nc(C(=O)O)c3ccccc3c2=O)c1,25.1%
2,CCCn1nnnc1NC(=O)c1cc(Cl)ccc1Cl,-2% (active)
3,Cc1ccccc1NC1=NC(=S)N(c2ccccc2)C12CCCCC2,39.1%
4,CC(C)OC(=O)CSc1nnc(C2CCCCC2)n1N,6%
5,CCC(=O)N(CC)c1nc(-c2ccc(OC)cc2)cs1,60.4%
6,O=C(CNCC1CCCO1)N1CCCCCC1 (configuration not stated),8.2%
7,O=c1c2cc(Cl)ccc2nc(-c2ccc([N+](=O)[O-])cc2)n1O,54.4%
8,CC1=CC(=O)C(C(C)C)=CC1=NC(=O)c1ccc(C)cc1,-1% (active)
9,CSc1ccc(S(=O)(=O)N2CCC(C(=O)Nc3ccccc3C(F)(F)F)CC2)cc1,-0.2% (active)
10,CON/C=N/C(=S)Nc1ncc(C(F)(F)F)cc1Cl,51.1%
11,Fc1cccc2sc(Nc3nnc(-c4ccccc4)o3)nc12,109%
12,CCC(c1nnc(SCC(=O)NCCc2ccc(Cl)cc2Cl)o1)N(C)C (configuration not stated),-0.1% (active)
13,Cc1ccccc1NC(=O)CN1C(=O)S/C(=C\c2ccc(-c3cc(C(=O)O)ccc3C)o2)C1=O,10.7%
14,CCOC(=O)c1ccc(NC(=O)Cn2nnc(-c3ccccc3)n2)cc1,-3.4% (active)
15,CCOC(=O)c1sc(NC(=S)NC(=O)c2cccc(OC)c2)nc1C,28.4%
16,COC(=O)CSc1nnc(COc2ccc3ccccc3c2)o1,11.8%
17,C=CCn1c(SCc2ccc(C(=O)O)cc2)nc2sc(C)c(C)c2c1=O,68%
18,COCCN(C(=O)CSc1nnc(C)n1Cc1ccccc1)c1c(N)n(CC(C)C)c(=O)[nH]c1=O,1.8%
19,O=C(NC(=S)Nc1ccccc1N1CCCC1)c1ccco1,39%
20,CCOC(=O)c1c(NS(=O)(=O)Cc2ccccc2)sc2c1CCCC2,62%
21,CCOC(=O)Cc1csc(NC(=S)NC(=O)C(C)(C)C)n1,28.2%
22,O=C(CSc1cn(CC(=O)N2CCCC2)c2ccccc12)NCC1CCCO1 (configuration not stated),-4.5% (active)
23,Cc1sc2ncnc(SCC(=O)c3ccc(O)cc3O)c2c1C,24.3%
24,Oc1c(N=NC(=S)Nc2ccccc2F)c2ccccc2n1Cc1ccccc1F,10.9%
25,CCOc1ccc(S(=O)(=O)N2CCN(Cc3ccc4c(c3)OCO4)CC2)cc1C,-5.7% (active)
26,O=C(COc1ccc(Br)cc1Cl)NC(=S)N1CCc2ccccc21,9.4%
